TDP1 cell CPT: growth inhibition of DT40 Tdp1-/-;hTDP1 cells with camptothecin (screen for TDP1 inhibitors) | chicken DT40 Tdp1-/-;hTDP1 cells + 20 nM CPT, ATP luminescence, 48 h | Potency, µM (doses to about 46.2 µM), without a hit: top-dose activity change, negative = growth inhibition, usual class: inhibitors | 12% of 420,000 active | AID 686979; note: potency is the fitted concentration of half-maximal effect; % is set by controls: 0 for no effect and ±100 for the full control effect; nearly all actives have a fitted effect of over 55% in size
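Cell growth measured by CellTiter-Glo luminescence after a minimum 48 h, 37 C compound exposure with 20 nM CPT in Tdp1-knockout DT40 cells stably expressing hTDP1, seeded 400/well; qHTS titration format.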
TDP1 cell noCPT: qHTS for Inhibitors of human tyrosyl-DNA phosphodiesterase 1 (TDP1): qHTS in cells in absence of CPT; DT40 Tdp1-/- hTDP1 cells, no CPT, ATP luminescence, 48 h; Potency, µM (series often up to 46.2 µM), inactives show top-dose activity change, negative = growth inhibition, most hits filed as inhibitors; 15% of 420,000 active; AID 686978, 2013; note: potency is the fitted concentration of half-maximal effect; % is set by controls: 0 for no effect and ±100 for the full control effect; nearly all actives have a fitted effect of over 55% in size
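No-CPT arm: Tdp1-/-;hTDP1 DT40 cells (400/well) plus compounds, incubated ≥48 hr at 37 °C. Readout CellTiter-Glo luminescence.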
MCF10A rereplic: induces DNA re-replication in MCF 10a normal breast cells; MCF 10A DNA re-replication, Hoechst nuclear intensity, 48 h; Potency, µM (series often up to 46.1 µM), without a hit: top-dose activity, positive = re-replication, usual class: activators; 2.9% of 350,000 active; AID 624296; note: potency is the fitted concentration of half-maximal effect; % of control where 0% means no effect; nearly all actives have a fitted effect of over 50% in size
Chronic BCR inh: blocks chronic active B-cell receptor signaling; ABC-DLBCL IkBa-CBG/CBR reporter, luminescence ratio, 4 h; Potency, µM (series often up to 46.1 µM), without a hit: top-dose activity change, negative = inhibition, most hits filed as inhibitors; 0.05% of 340,000 active; active = well fitted inhibition curve with a large enough effect in the signal ratio, with a control signal flat, not every such curve was filed as active; inconclusive = small, poorly fitted or top-dose-only effect, or effect the other way, or a change in a side signal; the % refers to the signal ratio;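 note: potency is the fitted concentration of half-maximal effect; plate controls were basal doxycycline-induced cells for no effect and cells given 10 µM MG132 for full effect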
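Cell line TMD8 (human ABC DLBCL), stably expressing tet-inducible CBG68-IkBa fusion and CBR; IMDM/0.5% FBS; cpd up to 46 uM; dox induction, 4 h, 37C/5% CO2; dual luminescence; green/red ratio; MG132 control.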
IL1B secr inh: inhibitors of inflammasome signaling (IL-1 beta secretion); 4.7% of 360,000 active; activity change, % at 57.5 µM; THP-1 LPS/ATP IL-1B secretion, AlphaLISA, 16 h; active compounds read low; AID 743279; in the data active = activity change below about -50%; inconclusive = mostly about -30% to -49%; note: % is set by controls: 0 for no effect and ±100 for the full control effect
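THP-1 cells pretreated 1 hr with compounds (up to 57.5 uM final), then stimulated with LPS (250 ng/mL final) plus ATP (1.25 mM final); secreted IL-1B measured by AlphaLISA after 16 hr, decreased signal indicating inhibition.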
SW480 rerep: DNA re-replication induction in SW480 cells. SW480 DNA re-replication, Hoechst DNA content imaging, 48 h. Potency, µM (titrated, usually from 46.1 µM), for inactives: top-dose re-replication activation, actives largely listed as activators. 1.8% of 340,000 active. AID 624297; note: potency is the fitted concentration of half-maximal effect; % of control where 0% means no effect; nearly all actives have a fitted effect of over 55% in size
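First, 250 cells per well were seeded. Next, compound or vehicle (23 nL) was pinned in, plates sat 48 hr at 37 C. Finally Hoechst was added for 40 min before fluorescence scanning.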
Starred values were filed as active, the others as inactive; [ ] = another dose, or the depositor's remark. Shown are actives, neighbours in structure and some others; about 19% of the full set was active somewhere. Unless noted, calls come from the whole dose curve; as a rule, active = well fitted curve in the direction sought with a large enough effect; inconclusive = small, poorly fitted or top-dose-only effect, or another doubt; inactive = no such curve, though single readings can be large; an effect the other way counts as inactive or inconclusive.

COc1ccc(-c2[nH]ncc2CN2CCN(c3ccc(F)cc3)CC2)cc1 was read as TDP1 cell CPT -19%, TDP1 cell noCPT -37%, MCF10A rereplic 0%, Chronic BCR inh 3%, IL1B secr inh -15 and SW480 rerep -5%.
`O=C(Nc1cccc(-c2nnc(-c3ccccc3)o2)c1)c1ccco1` gave TDP1 cell CPT -26%, TDP1 cell noCPT inconclusive, MCF10A rereplic 14%, Chronic BCR inh inconclusive, IL1B secr inh 15 and SW480 rerep -7%.
For O=C(NCc1ccccc1)C(C1CC1)n1c(-c2cccs2)nc2ccccc21 (configuration not stated) the results were TDP1 cell CPT 10µM*, TDP1 cell noCPT 9.2µM* and IL1B secr inh 10.
CCN(CC)S(=O)(=O)c1ccc(N2CCN(CCOc3ccc(OC)cc3)CC2)nc1 was read as TDP1 cell CPT 18µM*, TDP1 cell noCPT 21µM*, MCF10A rereplic inconclusive, Chronic BCR inh 11%, IL1B secr inh -23 and SW480 rerep 10%.
CCS(=O)(=O)c1ccc(N=Nc2ccc(O)c3ncccc23)c(OC)c1 was read as TDP1 cell CPT 1.8µM*, TDP1 cell noCPT 1.3µM*, MCF10A rereplic inconclusive, Chronic BCR inh 8%, IL1B secr inh 111 and SW480 rerep 4.6µM*.
Screening O=c1ccn([C@@H]2O[C@H](CNCc3ccccc3OCc3ccc(Cl)cc3Cl)[C@@H](O)[C@H]2O)c(=O)[nH]1 returned TDP1 cell CPT 21µM*, TDP1 cell noCPT inconclusive and IL1B secr inh -18.
Screening Cc1ccccc1NC(=O)c1c(-c2ccccc2)noc1C returned TDP1 cell CPT 12µM*, TDP1 cell noCPT 9.2µM*, MCF10A rereplic 11%, Chronic BCR inh inconclusive, IL1B secr inh 25 and SW480 rerep 0%.
CCCCNC(=O)C(CC)Sc1nnc(-c2cccc(F)c2)c(-c2cccc(F)c2)n1 (configuration not stated) was read as TDP1 cell CPT 16µM*, TDP1 cell noCPT inconclusive and Chronic BCR inh inconclusive.
For CCN(CC)S(=O)(=O)c1ccc(N2CCOCC2)c(NC(=O)CCC2CCCCC2)c1 the results were TDP1 cell CPT 21µM*, TDP1 cell noCPT inconclusive, MCF10A rereplic 7%, Chronic BCR inh 2%, IL1B secr inh -13 and SW480 rerep 0%.
Screening Cc1ccccc1-c1nc(CS(=O)CC(=O)NCCc2ccc(Cl)cc2)c(C)o1 (configuration not stated) returned TDP1 cell CPT 16µM*, TDP1 cell noCPT inconclusive, MCF10A rereplic 8%, Chronic BCR inh -4%, IL1B secr inh -5 and SW480 rerep -1%.
For Oc1ccc2c(c1)OCC1(O)Cc3cc(O)c(O)cc3C21 (configuration not stated) the results were TDP1 cell CPT 6.5µM*, TDP1 cell noCPT 6.5µM*, MCF10A rereplic 15%, IL1B secr inh -8 and SW480 rerep inconclusive.
Cc1cnc(C)c(Nc2nc(C(N)CCc3ccccc3)cs2)n1 (configuration not stated) was read as TDP1 cell CPT 16µM*, TDP1 cell noCPT 18µM* and IL1B secr inh -25.
For COc1ccc(C2=NOC(Cn3nc(-c4ccccc4)cc3C(=O)NCc3ccccc3OC)C2)cc1 (configuration not stated) the results were TDP1 cell CPT 12µM*, TDP1 cell noCPT 10µM*, MCF10A rereplic inconclusive, Chronic BCR inh -5%, IL1B secr inh -23 and SW480 rerep 1%.
`COc1ccc(C(=O)CCc2ccccc2)c(O)c1` gave TDP1 cell CPT 22%, TDP1 cell noCPT -11%, MCF10A rereplic -1%, IL1B secr inh -24 and SW480 rerep -3%.
`Cc1cccc(-c2cc(NCCc3cccnc3)n3nccc3n2)c1` gave TDP1 cell CPT -17%, TDP1 cell noCPT -3% and IL1B secr inh 14.
For C[C@H](NC(=O)C1CCN(S(=O)(=O)c2ccccc2)CC1)C(=O)NCc1ccc(Cl)c(Cl)c1 the results were TDP1 cell CPT -29%, TDP1 cell noCPT -27%, MCF10A rereplic 2%, Chronic BCR inh inconclusive, IL1B secr inh 23 and SW480 rerep 11%.
`Cc1cc(=O)n(C)c(=O)n1CCCCCCOc1cccc([N+](=O)[O-])c1` gave TDP1 cell CPT 26µM*, TDP1 cell noCPT 16µM*, MCF10A rereplic -72%, Chronic BCR inh 3%, IL1B secr inh -1 and SW480 rerep -119%.
For CCCC(=O)NC1CC(=O)N(c2ccc3c(c2)OCCO3)C1 (configuration not stated) the results were TDP1 cell CPT -1%, TDP1 cell noCPT -25% and Chronic BCR inh -17%.
Screening CCCCCCN(C(=O)CCCN1C(=O)NC(c2ccc(-c3ccccc3)cc2)C(C(=O)OCc2ccccc2)=C1C)C(C)C(=O)NCCCC (configuration not stated) returned TDP1 cell CPT inconclusive, TDP1 cell noCPT 16µM*, MCF10A rereplic -3%, Chronic BCR inh -7%, IL1B secr inh inconclusive and SW480 rerep 0%.
`N/C(=N\c1nc2c(c(=O)[nH]1)CCC2)Nc1cccc(Cl)c1` gave TDP1 cell CPT 21µM*, TDP1 cell noCPT 26µM*, MCF10A rereplic inconclusive, Chronic BCR inh 2%, IL1B secr inh -22 and SW480 rerep inconclusive.
For CCCC(C(=O)Nc1ccc2c(C)cc(=O)oc2c1)c1ccccc1 (configuration not stated) the results were TDP1 cell CPT 26µM*, TDP1 cell noCPT inconclusive, MCF10A rereplic inconclusive, Chronic BCR inh 7%, IL1B secr inh 59 and SW480 rerep 23%.
CCOC(=O)C1=CCN(S(=O)(=O)c2ccc(C)cc2)C1c1cccc2ccccc12 (configuration not stated) was read as TDP1 cell CPT inconclusive, TDP1 cell noCPT inconclusive and IL1B secr inh 23.
Cc1cc2c(=O)n(Cc3ccco3)c(SCC(=O)N3CCCc4ccccc43)nc2s1 was read as TDP1 cell CPT inconclusive, TDP1 cell noCPT inconclusive, MCF10A rereplic -2%, Chronic BCR inh inconclusive, IL1B secr inh -67* and SW480 rerep 14%.
`Cc1c(Cc2ccccc2)sc(NC(=O)c2ccco2)c1C(N)=O` gave TDP1 cell CPT -24%, TDP1 cell noCPT inconclusive, MCF10A rereplic 15µM*, Chronic BCR inh inconclusive, IL1B secr inh -21 and SW480 rerep 1%.

Compound activity from PubChem.
